Assay outcomes as filed in PubChem.
Most compounds without a hit are left out; they make up all but 3.6% or so of the library.
AmpC inh detg = inhibitors of E. coli AmpC beta-lactamase with detergent; P00811; AmpC hydrolysis of nitrocefin, absorbance 480 nm, 0.01% Triton; Potency, µM (doses to about 114 µM), for inactives: at the highest dose activity change, negative = inhibition, most hits filed as inhibitors; 0.041% of 370,000 active; AID 485294;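 note: 0% = no-compound wells and -100% = no-enzyme wells; nearly all actives have a fitted effect of over 25% in size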
Target sequence (P00811 whole entry, looked up): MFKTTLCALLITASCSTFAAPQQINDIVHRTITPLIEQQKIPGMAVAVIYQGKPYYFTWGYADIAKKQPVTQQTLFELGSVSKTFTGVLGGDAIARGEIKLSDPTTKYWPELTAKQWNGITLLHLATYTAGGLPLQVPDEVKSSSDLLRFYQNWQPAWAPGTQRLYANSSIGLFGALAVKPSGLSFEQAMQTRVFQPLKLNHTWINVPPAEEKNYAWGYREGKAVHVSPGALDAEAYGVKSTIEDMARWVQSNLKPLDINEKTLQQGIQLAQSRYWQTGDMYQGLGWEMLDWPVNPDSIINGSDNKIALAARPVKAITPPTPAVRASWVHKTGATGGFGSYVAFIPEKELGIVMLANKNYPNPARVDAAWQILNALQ
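AmpC (5.3 nM in the dispensed reagent) in 20 mM phosphate pH 7.0 with 0.01% (detergent screen) or 0.0001% Triton X-100 was preincubated with compounds for 15 min at room temperature. Nitrocefin was then added from an 800 uM solution, and hydrolysis was followed at 480 nm.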
AmpC inh no detg = inhibitors of E. coli AmpC beta-lactamase without detergent | P00811 | AmpC nitrocefin hydrolysis, absorbance 480 nm, 0.0001% Triton | Potency, µM (doses to about 57.1 µM), for inactives: top-dose activity change, negative = inhibition, most hits filed as inhibitors | 0.52% of 330,000 active | AID 485341;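 note: plate controls were no compound for no effect and no enzyme for full effect; nearly all actives have a fitted effect of over 20% in size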
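20 mM phosphate pH 7.0 + 0.01% (detergent screen) or 0.0001% Triton X-100; 5.3 nM AmpC reagent; cpd preinc 15 min RT; nitrocefin (800 uM stock) to start; A480 q20 s × 4 min; Activity was normalised to no-enzyme and no-compound control wells.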
Giardia FBPA inh = blocks Giardia fructose-bisphosphate aldolase activity | 0.71% of 290,000 active | Potency, µM (doses to about 59.6 µM), for inactives: top-dose activity, negative = inhibition, usual class: inhibitors | AID 2451 | purified Giardia FBPA | A8B2U2; note: nearly all actives have a fitted effect of over 55% in size
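40 nM FBPA preincubated 10 min at RT with compound (up to 57.5 uM final), then substrate plus GAPDH/TPI/NAD/arsenate coupling and diaphorase/resazurin added. Fluorescence read after 20 min at RT, 525/598 nm.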
Sm TGR inh = blocks Schistosoma mansoni thioredoxin glutathione reductase. Q962Y6. purified TGR, DTNB reduction, TNB absorbance 405 nm. Potency, µM (titrated, usually from 114 µM), for inactives: at the highest dose activity change, negative = inhibition, most hits filed as inhibitors. 3% of 360,000 active. AID 485364; note: nearly all actives have a fitted effect of over 60% in size
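Kinetic colorimetric format: TGR-catalysed, NADPH-driven DTNB reduction monitored via TNB absorbance. Enzyme dispensed at 20 nM; compound exposure 15 min at room temperature before reaction start.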
An asterisk follows results filed as active; ? = inconclusive; . = no result given; [ ] = dose if it differs, or a comment. Calls come from the whole dose curve; as a rule, active = well fitted curve in the direction sought with a large enough effect; inconclusive = small, poorly fitted or top-dose-only effect, or another doubt; inactive = no such curve, though single readings can be large; an effect the other way counts as inactive or inconclusive. Unless noted, % is set by controls: 0 for no effect and ±100 for the full control effect; potency is the fitted concentration of half-maximal effect.

SMILES	AmpC inh detg	AmpC inh no detg	Giardia FBPA inh	Sm TGR inh
Cc1ccc(Cc2cnc(N3C(=N)SC(c4ccccc4)C3=O)s2)cc1 (configuration not stated)	-6%	?	14%	-7%
O=C(CSc1nnc(C2CC2)n1CC1CCCO1)Nc1ccccc1Cl (configuration not stated)	2%	-4%	3%	-3%
Nc1nonc1-c1nc2ccccc2n1CC(=O)N/N=C/c1ccc(-c2ccccc2C(=O)O)o1	4%	-39%	-22%	40µM*
Cc1cc(C)nc(-n2ncc3c2CC(c2cccc(Cl)c2)CC3=O)n1 (configuration not stated)	4%	135%	6%	4%
CCc1nnc(NS(=O)(=O)c2ccc(NC(=S)NC(=O)c3ccc(OC)cc3)cc2)s1	-15%	-22%	0%	40µM*
O=c1[nH]c(=O)n(-c2cccc(F)c2)c(O)c1/C=C1\C=Nc2ccccc21	-6%	-40%	4%	35µM*
Cc1ccc(CN2CCCn3nc(C(=O)NCCc4cccc(C)c4)cc3C2=O)cc1	0%	.	.	0%
Cc1cc(=O)[nH]c(N/N=C2/CCCC/C2=C\c2ccccc2)n1	0%	-16%	?	22µM*
CCCn1c(CCC(=O)O)ccc1-c1ccccc1	?	-27%	15%	-30%
CCOC(=O)/C=C/C(=O)OCC(=O)Nc1ccc(C)cc1	-13%	1%[11.4 µM]	3%	13µM*
CCOc1ccc(-c2c(C)nn3c(C)c(C(=O)NCCc4ccc(C)cc4)cnc23)cc1OCC	23%	.	.	4%
COc1ccc(C(=O)/C=C/C(=O)N(CC(=O)NCCC(C)C)Cc2cccs2)c(O)c1	1%	56%	2%	2.8µM*
CCCc1nnc(NC(=O)CN2CCN(C)CC2)s1	2%	.	?	1%
CC12CCC(C(=O)N(CSC(=S)N/N=C\c3ccccc3O)C1=O)C2(C)C (configuration not stated)	-3%	-24%	23%	20µM*
CC1CCN(CCCNc2cc(NCCO)c([N+](=O)[O-])c3nonc23)CC1	1%	-20%	-2%	-3%
O=C(/C=C/c1ccco1)N1CCN(S(=O)(=O)/C=C/c2ccccc2)CC1	-8%	43%	-3%	13µM*
Cc1ncc(C[n+]2csc(CCO)c2C)c(N)n1	?	-37%	?	?
COc1ccc(CCNC(=O)C(=O)NCC(c2cccs2)S(=O)(=O)c2cccs2)cc1 (configuration not stated)	2%	.	.	28µM*
O=C(N/N=C/c1ccc([N+](=O)[O-])o1)c1ccccc1NS(=O)(=O)c1cccs1	0%	-36%	-19%	28µM*
CCN(CC)CCn1c(SCC(=O)NCc2ccco2)nc2c(sc3ccccc32)c1=O	-5%	6%	2%	32µM*
COc1ccc(-n2nc3cc(C)c(N)c(Br)c3n2)cc1	-3%	-17%	7.1µM*	40µM*
CC(C)Cn1c(C(C)C)nc([N+](=O)[O-])c1S(=O)(=O)c1ccc(F)cc1	3%	14%	2%	1.8µM*
C=CCOC(=O)C1=C(C)NC(C)=C(C(=O)OCC=C)C1c1ccc(C)o1	-8%	48%	0%	16µM*
O=CC1=C(N2CCOCC2)/C(=C\c2ccccc2)CC1	2%	-38%	-16%	25µM*
O=C1NC(=O)N(c2ccccc2)C(=O)/C1=C/c1ccoc1	-3%	-27%	-9%	-10%
SMILES	AmpC inh detg	AmpC inh no detg	Giardia FBPA inh	Sm TGR inh
Cc1cc2n(n1)C(c1ccccc1)CC(c1ccc(Br)cc1)=N2 (configuration not stated)	-14%	-4%	2%	-9%
CC(=O)OCCBr	.	.	-4%	.
COc1cccc(C(=O)CN2CCN(S(=O)(=O)c3cccc([N+](=O)[O-])c3)CC2)c1	?	-22%	-11%	18µM*
O=[N+]([O-])c1cc(S(=O)(=O)/N=C(/c2ccccc2)N2CCOCC2)ccc1Cl	3%	10%	-9%	45µM*
CCOC(=O)N1CCN(C(=O)CS(=O)Cc2nc(-c3ccc(C)cc3)oc2C)CC1 (configuration not stated)	-11%	30%	2%	?
CC(C)CCn1c(=O)c2ccccc2n2c(=S)[nH]nc12	-7%	-39%	29%	-2%
